Source: the supplement of paper PMC3616981
± gives the standard deviation of the averaged measurements.

Compound: CC(C)c1cccc(C(C)C)c1N1C(=O)c2ccc(O)cc2C1=O
Experiment: reporter fold induction vs vehicle; higher = higher reporter activity
Method in brief: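 Multiplexed cellular biosensor reporter system with cis response-element and trans nuclear-receptor transcription factor reporter constructs (48 cis, 25 trans) and homogeneous detection, tested in ToxCast Phase II at 8 concentrations (0.091–200 µM). Reporter activity is given as fold induction relative to vehicle control. Replicates were averaged where present.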

Row | Target | reporter fold induction (0.091 µM) | reporter fold induction (0.274 µM) | reporter fold induction (0.823 µM) | reporter fold induction (2.469 µM) | reporter fold induction (7.407 µM) | reporter fold induction (22.22 µM) | reporter fold induction (66.67 µM) | reporter fold induction (200 µM)
1 | LXRb_TRANS | 1.17 | 1.09 | 1 | 1.16 | 0.89 | 0.837 | 1.13 | 1.11
2 | Ets_CIS | 1.02 | 0.953 | 1.01 | 1.02 | 1 | 0.917 | 1.01 | 0.897
3 | Oct_MLP_CIS | 1.09 | 1.03 | 1.03 | 1.01 | 1.08 | 1.1 | 1.77 | 3.68
4 | ERRg_TRANS | 1.02 | 1.11 | 1.14 | 1.02 | 0.941 | 1.07 | 0.845 | 0.391
5 | PXRE_CIS | 1.22 | 1.56 | 0.755 | 0.738 | 6.98 | 6.26 | 2.42 | 0.398
6 | FXR_TRANS | 1.17 | 1.15 | 1.19 | 1.17 | 1.09 | 1.46 | 1.82 | 1.92
7 | AR_TRANS | 1.06 | 0.894 | 1.13 | 1.02 | 1.02 | 1.29 | 1.01 | 1.14
8 | TGFb_CIS | 1.08 | 0.916 | 0.91 | 0.906 | 0.939 | 1.03 | 1.23 | 0.915
9 | TA_CIS | 1.06 | 1 | 1.04 | 0.923 | 0.983 | 1.08 | 1.39 | 1.22
10 | Sox_CIS | 0.965 | 1.03 | 1.03 | 1.04 | 0.984 | 1.19 | 1.19 | 2.17
11 | GATA_CIS | 1 | 0.993 | 0.983 | 1.05 | 0.98 | 0.902 | 1.07 | 0.842
12 | Sp1_CIS | 1.04 | 1.04 | 1.02 | 0.989 | 1.11 | 1.08 | 1.39 | 2.02
13 | ERE_CIS | 1.55 | 2.27 | 1.01 | 0.967 | 4.09 | 3.27 | 4.08 | 0.978
14 | GRE_CIS | 0.966 | 0.951 | 1.06 | 1.05 | 0.999 | 0.996 | 1.01 | 0.888
15 | Xbp1_CIS | 1.06 | 0.98 | 0.93 | 0.937 | 1.21 | 1.13 | 1.74 | 4.47
16 | Myb_CIS | 0.995 | 0.98 | 1.02 | 0.983 | 0.998 | 0.979 | 1.03 | 1.13
17 | C_EBP_CIS | 1.02 | 0.969 | 1.04 | 1.04 | 1.12 | 0.945 | 1.31 | 1.32
18 | CMV_CIS | 0.996 | 0.94 | 1 | 0.92 | 1.02 | 1.41 | 1.73 | 1.11
19 | E_Box_CIS | 1.04 | 0.955 | 1.02 | 0.967 | 1.11 | 0.945 | 1.06 | 0.895
20 | M_19_CIS | 1.01 | 1.01 | 0.978 | 1.01 | 0.961 | 0.953 | 1.05 | 0.776

Row | Target | reporter fold induction (0.091 µM) | reporter fold induction (0.274 µM) | reporter fold induction (0.823 µM) | reporter fold induction (2.469 µM) | reporter fold induction (7.407 µM) | reporter fold induction (22.22 µM) | reporter fold induction (66.67 µM) | reporter fold induction (200 µM)
21 | RARg_TRANS | 1.16 | 0.981 | 1.09 | 1.21 | 1.54 | 1.83 | 1.82 | 0.812
22 | NFI_CIS | 1.01 | 0.966 | 1.05 | 0.998 | 1.02 | 0.921 | 1.41 | 1.66
23 | M_19_TRANS | 1.08 | 0.97 | 1.01 | 0.967 | 0.981 | 0.997 | 1.01 | 1.02
24 | VDRE_CIS | 1.07 | 1.09 | 0.969 | 0.979 | 1.62 | 1.76 | 2.18 | 3.25
25 | HSE_CIS | 0.991 | 0.939 | 1.05 | 1.05 | 0.985 | 0.942 | 1.81 | 3.95
26 | NF_kB_CIS | 1.08 | 0.96 | 0.971 | 0.979 | 0.968 | 1.08 | 1.39 | 1.06
27 | PPARa_TRANS | 1.19 | 1.13 | 0.988 | 0.988 | 0.912 | 0.775 | 0.936 | 0.812
28 | XTT_Cytotoxicity | 97.6 ± 5.6 | 107 ± 18 | 111 ± 0.85 | 108 ± 3.1 | 123 ± 3.8 | 111.2 ± 0.75 | 113.8 ± 0.46 | 106.5 ± 0.33
29 | NRF2_ARE_CIS | 1.19 | 1.1 | 0.995 | 0.886 | 1.15 | 1.48 | 2.47 | 0.886
30 | M_06_CIS | 0.997 | 0.997 | 1.01 | 0.995 | 1.02 | 1.02 | 0.98 | 1.09
31 | RORE_CIS | 1.04 | 1.06 | 1.06 | 0.974 | 1.08 | 1.15 | 1.84 | 1.72
32 | RXRb_TRANS | 1.04 | 1.11 | 1.24 | 1.01 | 1.17 | 1.19 | 1.07 | 0.915
33 | RXRa_TRANS | 0.986 | 0.983 | 1.1 | 0.957 | 1.09 | 1.31 | 1.31 | 1.84
34 | Ahr_CIS | 0.965 | 0.977 | 0.949 | 1.01 | 1.06 | 1 | 2.27 | 1.09
35 | Pax6_CIS | 1 | 1.01 | 1.02 | 1.1 | 0.964 | 1.1 | 1.49 | 2.44
36 | M_61_TRANS | 0.964 | 1.01 | 0.995 | 1.01 | 1.01 | 1 | 0.996 | 0.992
37 | RORb_TRANS | 0.758 | 0.955 | 0.81 | 1.32 | 0.966 | 0.625 | 0.434 | 0.342
38 | NURR1_TRANS | 1.09 | 1.26 | 1.01 | 1.05 | 1.08 | 0.976 | 0.934 | 1.2
39 | EGR_CIS | 1.05 | 0.979 | 0.95 | 0.927 | 1.1 | 1.2 | 1.64 | 2.7
40 | VDR_TRANS | 1.07 | 1.13 | 1.1 | 1.39 | 1.07 | 1.41 | 1.2 | 1.54
